Test results taken from PubChem BioAssay (NCATS).
Values joined by “and” are separate entries in the source; they are usually repeats but may differ in a detail not shown here. Equal entries are not always repeated. Inconclusive results are not listed. Entries that show only a call come without a potency. More than one record can exist for a structure, and the calls need not agree. Active and inactive are the calls of the source. Calls follow the shape of the full dose curve.

Experiments:
[1] = Cytotoxicity counterscreen for inhibitors of SARS-CoV-2 cell entry (AID 1645845); conditions: cell viability (SARS-CoV-2 entry assay cells); series mostly up to 57.1 µM; also: nearly all actives have a fitted effect of over 50% in size
Method in brief: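 48 h compound treatment (after 1 h preincubation), HEK293-ACE2 cells, 37 C/5% CO2; ATP luminescence endpoint; normalized to cell wells and media blanks.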

[2] = Primary qHTS to identify inhibitors of SARS-CoV-2 cell entry (AID 1645846); conditions: SARS-CoV-2 pseudovirus cell entry assay, luminescence; activity change, negative = inhibition: at 57.1 µM (top of the series) unless noted; series mostly up to 57.1 µM; also: nearly all actives have a fitted effect of over 45% in size
Method in brief: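 Using luciferase-reporting pseudoviruses carrying Wuhan-Hu-1 spike, the screen tracks entry into stably ACE2-expressing cells over 48 hr. Activity is expressed relative to spike particles versus particles lacking any fusion protein.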
Potency is read from the fitted curve at half-maximal effect.

SMILES	Potency [1]	Potency [2]	activity change, negative = inhibition [2]	outcome [1]
CC(C)CN(C[C@@H](O)[C@H](Cc1ccccc1)NC(=O)O[C@H]1CO[C@H]2OCC[C@H]21)S(=O)(=O)c1ccc(N)cc1	inactive	inactive	–	–
COc1cc2c(Nc3ccc(Br)cc3F)ncnc2cc1OCC1CCN(C)CC1	inactive and 31.6 µM (active)	inactive	–	–
C/C=C1\[C@H]2C=C(C)C[C@]1(N)c1ccc(=O)[nH]c1C2	inactive	inactive	–	–
O=C1c2ccccc2C(=O)c2c1ccc(O)c2O	inactive	inactive	–	–
C[C@@H]1CN(c2c(F)c(F)c3c(=O)c(C(=O)O)cn(C4CC4)c3c2F)C[C@H](C)N1	inactive	inactive	–	–
O=C1c2c(O)cccc2Cc2cccc(O)c21	inactive	inactive	–	–
COc1ccc2cc1Oc1cc3c(cc1OC)CC[N+](C)(C)[C@H]3Cc1ccc(cc1)Oc1c(OC)c(OC)cc3c1[C@@H](C2)[N+](C)(C)CC3	inactive	inactive	–	–
CC(=O)NC[C@H]1CN(c2ccc(N3CCOCC3)c(F)c2)C(=O)O1	inactive	–	-4.07%	–
COc1cc(/C=C/C(=O)O[C@H]2CC[C@]34C[C@]35CC[C@]3(C)[C@@H]([C@H](C)CCC=C(C)C)CC[C@@]3(C)[C@@H]5CC[C@H]4C2(C)C)ccc1O	inactive	inactive	–	–
C[C@@H]1O[C@@H]1P(=O)(O)O	inactive	–	1.53% [at 27.1 µM]	–
CC(C)=CCC/C(C)=C/CO	inactive	–	2.42%	–
CS(=O)(=O)c1ccc([C@@H](O)[C@@H](CF)NC(=O)C(Cl)Cl)cc1	inactive	–	-26.1%	–
Cc1ccccc1OCC(O)CO (stereo not drawn)	inactive	inactive	–	–
Oc1ccccc1	inactive	inactive	–	–
Cc1ccc(C(C)C)cc2c(C)ccc1-2	inactive	inactive	–	–
Cc1oc(=O)oc1CN1CCN(c2cc3c(cc2F)c(=O)c(C(=O)O)c2n3C(C)S2)CC1 (stereo not drawn)	inactive	inactive	–	–
Cc1ccccc1N1CCN(CCc2nnc3n2CCCC3)CC1	inactive	inactive	–	–
O=S(=O)(O)c1ccc2nc(-c3ccccc3)[nH]c2c1	inactive	inactive	–	–
CCCCC(CC)CNC(=O)CC(C)OC(=O)CCC(=O)O (stereo not drawn)	inactive	inactive	–	–
CC[N+](C)(CC)CCOC(=O)C1c2ccccc2Oc2ccccc21	inactive	inactive	–	–
CC1(C)O[C@H]2CC(=O)OC[C@]23[C@H]2CC[C@@]4(C)[C@H](c5ccoc5)OC(=O)[C@H]5O[C@]54[C@]2(C)C(=O)C[C@@H]13	inactive	–	-13.1%	–
CCCCCCCCCCCC(=O)[O][Sn]([CH2]CCC)([CH2]CCC)[O]C(=O)CCCCCCCCCCC	inactive	–	-23.2%	–
Cc1cccc(C)c1NC(=O)CC12CCCN1CCC2	inactive	–	-23.5%	–
O=S(=O)(O)c1ccc(O)cc1	inactive	–	2.14%	–
CN(C)CCN(Cc1ccsc1)c1ccccn1	inactive	–	-8.15%	–
O=C(O)CNC(=O)c1ccccc1	inactive	inactive	–	–
CCCCC(CC)COC(=O)c1ccccc1O (stereo not drawn)	inactive	inactive	–	–

SMILES	Potency [1]	Potency [2]	activity change, negative = inhibition [2]	outcome [1]
CN1C[C@H](C(=O)N[C@]2(C)O[C@@]3(O)[C@@H]4CCCN4C(=O)[C@H](Cc4ccccc4)N3C2=O)C=C2c3cccc4[nH]cc(c34)C[C@H]21	inactive	–	-28.9%	–
COc1c(N2C[C@@H]3CCCN[C@@H]3C2)c(F)cc2c(=O)c(C(=O)O)cn(C3CC3)c12	inactive	–	-24.8%	–
O=C(O)/C=C(\CC(=O)O)C(=O)O	inactive	–	0.545%	–
O=c1[nH]c(=O)n([C@H]2C[C@H](O)[C@@H](CO)O2)cc1I	inactive	15.8 µM (active)	–	–
Cc1cc(NS(=O)(=O)c2ccc(N)cc2)no1	inactive	inactive	–	–
CC(C)C(=O)c1c(C(C)C)nn2ccccc12	inactive	inactive	–	–
Cc1c(F)c(N2CCNC(C)C2)cc2c1c(=O)c(C(=O)O)cn2C1CC1 (stereo not drawn)	inactive	–	-25.6%	–
COC(=O)CCCCC(CCSS/C(CCO)=C(\C)N(C=O)Cc1cnc(C)nc1N)SC(C)=O (stereo not drawn)	inactive	inactive	–	–
O=c1[nH]c(=O)n([C@H]2CCCO2)cc1F	inactive	inactive	–	–
CC(=O)OCC(COC(C)=O)OC(C)=O	inactive	–	0.643%	–
CCCC(=O)O[C@]1(C(=O)CO)CC[C@H]2[C@@H]3CCC4=CC(=O)CC[C@]4(C)[C@H]3[C@@H](O)C[C@@]21C	inactive	–	-10%	–
O=C(CCOCCOCCOCCOCCC(=O)Nc1c(I)cc(I)c(C(=O)O)c1I)Nc1c(I)cc(I)c(C(=O)O)c1I	inactive	inactive	–	–
CC(C)(C)NCC(O)COc1ccccc1OCC1CCCO1 (stereo not drawn)	inactive	–	4.08%	–
COc1cc(NS(=O)(=O)c2ccc(N)cc2)nc(C)n1	inactive	inactive	–	–
COc1ccc(C2CNC(=O)C2)cc1OC1CCCC1 (stereo not drawn)	inactive	–	4.15% and -11.8%	–
CCCCCCCCCCCCSCCOCCO	inactive	inactive	–	–
CO[C@@]1(NC(=O)Cc2cccs2)C(=O)N2C(C(=O)O)=C(COC(N)=O)CS[C@@H]21	inactive	inactive	–	–
Cc1noc(NS(=O)(=O)c2ccc(N)cc2)c1C	inactive	–	-11.7%	–
COc1cc(C)c(Cc2cnc(N)nc2N)cc1OC	inactive	inactive	–	–
Cc1c(C(C)C)c(=O)n(-c2ccccc2)n1C	inactive	–	-4.29%	–
CC(=O)Nc1ccc(S(=O)(=O)Nc2cc(C)on2)cc1	inactive	inactive	–	–
CC(C)(CO)[C@@H](O)C(=O)NCCCO	inactive	inactive	–	–
CCOC(=O)[C@H](CCc1ccccc1)N[C@H]1CCCN2CCC[C@@H](C(=O)O)N2C1=O	inactive	–	-27.1%	–
Cc1onc(-c2ccccc2)c1-c1ccc(S(N)(=O)=O)cc1	inactive	–	-25.7% and -12.6%	–
CC(=O)OCC(=O)[C@@]1(O)[C@H](C)C[C@H]2[C@@H]3CCC4=CC(=O)C=C[C@]4(C)[C@@]3(F)[C@@H](O)C[C@@]21C	inactive	inactive	–	–
NCCCC[C@H](N[C@@H](CCc1ccccc1)C(=O)O)C(=O)N1CCC[C@H]1C(=O)O	inactive	–	-27.7%	–
O=C(OCc1ccccc1)c1ccccc1	inactive	inactive	–	–

SMILES	Potency [1]	Potency [2]	activity change, negative = inhibition [2]	outcome [1]
Oc1ccc(OCc2ccccc2)cc1	inactive	inactive and 3.16 µM (active)	–	–
O=C(O)c1cc(O)c(O)c(O)c1	inactive	inactive	–	–
Cc1c(N(C)CS(=O)(=O)O)c(=O)n(-c2ccccc2)n1C	inactive	–	1.77%	–
NC[C@H]1O[C@H](O[C@H]2[C@H](O[C@@H]3O[C@H](CO)[C@@H](O)[C@H]3O)C(O)[C@H](N)C[C@@H]2N)[C@H](N)[C@@H](O)[C@@H]1O (stereo partly drawn)	–	–	-2.22% [at 11.3 µM]	inactive [at 11.3 µM]
C[C@]12CCC(=O)C=C1CC[C@@H]1[C@@H]2[C@@H](O)C[C@@]2(C)[C@H]1CC[C@]2(O)C(=O)COC(=O)CCC(=O)O	inactive	inactive	–	–
Cc1cc(C)nc(NS(=O)(=O)c2ccc(N)cc2)n1	inactive	inactive	–	–
C/C(=N\O)[C@@H](C)NCC(C)(C)CN[C@H](C)/C(C)=N/O	inactive	inactive	–	–
CC(C)(C)NC[C@H](O)COc1cccc2c1CCCC2=O	inactive	–	-5.98%	–
O=C(CO)[C@@H](O)[C@H](O)[C@@H](O)CO	inactive	–	-14.3%	–
C#C[C@]1(O)CC[C@H]2[C@@H]3CCc4cc(OC5CCCC5)ccc4[C@H]3CC[C@@]21C	inactive	–	-15.1%	–
CCN1CC(CCN2CCOCC2)C(c2ccccc2)(c2ccccc2)C1=O (stereo not drawn)	inactive	–	-22.6%	–
CO[C@@]1(NC(=O)CSCC#N)C(=O)N2C(C(=O)O)=C(CSc3nnnn3C)CS[C@@H]21	inactive	inactive	–	–
COc1cccc(OC)c1C(=O)N[C@@H]1C(=O)N2[C@@H]1SC(C)(C)[C@@H]2C(=O)O	inactive	–	-19.9%	–
O=C(O)CCC(=O)O	inactive	inactive	–	–
COCCCOc1ccnc(CS(=O)c2nc3ccccc3[nH]2)c1C (stereo not drawn)	inactive	–	1.47%	–
NS(=O)(=O)c1cc(C2(O)NC(=O)c3ccccc32)ccc1Cl (stereo not drawn)	inactive	inactive	–	–
CC(=O)N(CC(O)CO)c1c(I)c(C(=O)NCCO)c(I)c(C(=O)NCC(O)CO)c1I (stereo not drawn)	inactive	–	-15%	–
CN1CCC[C@@H]1c1cccnc1	inactive	inactive	–	–
O=C(c1ccccc1)C(O)c1ccccc1 (stereo not drawn)	inactive	inactive	–	–
Nc1ccc(S(=O)(=O)NC(=O)c2ccccc2)cc1	inactive	inactive	–	–
CN[C@@H]1[C@H](O)[C@H](NC)[C@H]2O[C@@]3(O)C(=O)C[C@@H](C)O[C@H]3O[C@@H]2[C@H]1O	inactive	inactive	–	–
Nc1ncn([C@H]2C[C@H](O)[C@@H](CO)O2)c(=O)n1	inactive	–	-12.8%	–
CNCCCC12CCC(c3ccccc31)c1ccccc12	inactive	28.2 µM (active)	–	–
CC(C)(Oc1ccc(C2CC2(Cl)Cl)cc1)C(=O)O (stereo not drawn)	inactive	inactive	–	–
NC(=O)c1ccc([N+](=O)[O-])cc1Cl	inactive	–	-5.3%	–
